LANA DNA inh – inhibitors of KSHV C-LANA binding to DNA, primary screen, biochemical, fluorescence polarization, FAM-LBS DNA, MBP-C-LANA, single point; Kaposi's sarcoma herpesvirus LANA C-terminal domain (residues 932-1162) DNA binding; inhibition, % at 9 µM; 340,000 tested, 0.078% active; AID 504423, 2011;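 active = highest replicate inhibition at or above 60% at 9 µM, even if other replicates fall short; inactive = all replicates below 60% inhibition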
RTF Ca sens inh – cardiac RTF calcium sensitivity inhibitors, primary screen, biochemical, IANBD-TnC fluorescence, EC70 calcium; IANBD-labeled cardiac RTF, Ca2+ fluorescence; AID 493244, 2011; inhibition, % at 7.15 µM; Troponin I, cardiac muscle (Homo sapiens) + Troponin T, cardiac muscle (Homo sapiens) + …; 340,000 tested, 0.12% active;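 active = inhibition above the mean inhibition of all tested compounds plus 3 SD, cut at about 17% in these data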;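 note: assay run at fixed EC70 calcium of 1.6 mM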
Keap1-Nrf2 PPI – Keap1-Nrf2 protein-protein interaction inhibitors, primary screen, biochemical, fluorescence polarization, single point; 340,000 tested, 0.15% active; Keap1 Kelch-Nrf2 peptide fluorescence polarization, 1536-well; inhibition, % at 9.4 µM; in the data active = inhibition above about 12%;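 note: human Keap1 Kelch domain with fluorescein labeled Nrf2 9mer peptide probe; higher means more block of Keap1 binding to Nrf2 peptide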
Target sequence (Q14145 whole entry, looked up, the tested form may be a part): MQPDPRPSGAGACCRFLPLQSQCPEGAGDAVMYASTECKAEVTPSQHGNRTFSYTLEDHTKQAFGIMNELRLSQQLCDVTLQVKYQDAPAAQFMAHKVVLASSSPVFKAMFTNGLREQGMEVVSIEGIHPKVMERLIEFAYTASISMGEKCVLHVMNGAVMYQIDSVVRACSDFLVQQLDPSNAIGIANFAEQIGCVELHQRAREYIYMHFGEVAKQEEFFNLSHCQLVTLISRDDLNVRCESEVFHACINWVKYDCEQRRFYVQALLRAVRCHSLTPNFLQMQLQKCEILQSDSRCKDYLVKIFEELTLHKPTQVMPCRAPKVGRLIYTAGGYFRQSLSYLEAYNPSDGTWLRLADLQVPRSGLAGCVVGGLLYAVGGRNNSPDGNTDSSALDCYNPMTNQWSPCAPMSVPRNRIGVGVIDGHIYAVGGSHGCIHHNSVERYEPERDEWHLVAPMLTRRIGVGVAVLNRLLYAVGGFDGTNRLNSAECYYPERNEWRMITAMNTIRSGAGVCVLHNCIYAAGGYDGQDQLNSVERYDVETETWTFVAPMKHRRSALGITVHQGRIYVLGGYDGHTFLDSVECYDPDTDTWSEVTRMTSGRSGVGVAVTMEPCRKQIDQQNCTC
RTF Ca sens act – cardiac RTF calcium sensitivity activators, primary screen, biochemical, IANBD-TnC fluorescence, EC20 calcium; activation, % at 7.2 µM; IANBD-labeled TnC RTF fluorescence at EC20 calcium; 0% EC20 calcium, 100% full calcium; 340,000 tested, 0.24% active; Troponin I, cardiac muscle (Homo sapiens) + Troponin T, cardiac muscle (Homo sapiens) + …;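 active = activation above the mean over all tested compounds plus 3 SD, cut at about 30% in these data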;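 note: rise in fluorescence read as greater calcium sensitivity of cardiac thin filaments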
Keap1 Kelch bind – Keap1 Kelch domain binders by thermal stabilisation, dose response, biophysical, thermal shift, RT-PCR instrument, cherry-pick | shares compounds with Keap1-Nrf2 PPI | max delta Tm, degrees C | delta Tm; stronger effect = higher value | 400 tested, 8% active; in the data active = max delta Tm above about 0.48 degrees C
Dye-only ctr – Sypro Orange dye melt without protein, dose response, artefact control for Keap1-Nrf2 interaction inhibitor project, biochemical, thermal shift counterscreen, cherry-pick; shares compounds with Keap1-Nrf2 PPI; AID 651858, 2012; Sypro Orange dye-only thermal melt, no protein, delta Tm; top dose 26 µM; delta Tm, degrees C (no concentration beside the values); 140 tested, under 10 active;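 active = at highest dose tested, delta Tm positive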
Each line names hits and unclear results; the compound was inactive in the other large screens (follow-up assays come after a bar, where shown). Sampled rows, rich in hits. Any-hit rate of the full collection: about 0.5%.

Cc1[nH]nc2c1C(CC(C)C)C(C#N)=C(N)O2 (stereo unspecified)	Keap1-Nrf2 PPI 46 (no result: RTF Ca sens inh, RTF Ca sens act) | Keap1 Kelch bind inactive | Dye-only ctr inactive
CN1CC=C2C(C#N)=C(N)C(C#N)(C#N)C(c3ccsc3)C2C1 (stereo unspecified)	Keap1-Nrf2 PPI 17 | Keap1 Kelch bind inactive
COc1ccc(C2(C)NC(=O)N(CC(=O)NC3CC3)C2=O)cc1 (stereo unspecified)	none
COc1ccc(OC)c(NC(=O)NNC(=O)COc2ccc(F)cc2F)c1	none
CN(C)CCN=Cc1c(O)n(-c2ccc(S(=O)(=O)N3CCOCC3)cc2)c(=O)c2ccccc12	none
Cc1c(N)cc(N)cc1C(=O)O	Keap1-Nrf2 PPI 15 | Keap1 Kelch bind inactive
O=c1oc2ccc3ccccc3c2cc1-c1nnc(-c2ccccc2)o1	none
C=CCOC(=O)C1=C[C@H](c2cn(C(C)=O)c3ccccc23)[C@@H](CCCO)[C@H](OCC)O1	none
CC(Oc1ccc(F)cc1)C(=O)Nc1ccccc1N1CCCCC1 (stereo unspecified)	none
c1ccc(Nc2nc3ccccc3n3nnnc23)cc1	Keap1-Nrf2 PPI 24 | Keap1 Kelch bind inactive | Dye-only ctr inactive
COCCCNC1=C(Cl)C(=O)c2ccccc2C1=O	none
O=C1NC(=O)/C(=C/c2ccccc2Cl)N1	Keap1-Nrf2 PPI 112 | Keap1 Kelch bind inactive
O=C(CCN1C(=O)c2ccccc2C1=O)NCc1ccc(Cl)cc1	none
O=C1C(Cl)=C(Nc2ccccc2)C(=O)c2ccccc21	none
CCOC(=O)C1=C(CSc2nc3c(cc2C#N)CN(C)CC3)OC(N)=C(C#N)C1c1ccncc1 (stereo unspecified)	Keap1-Nrf2 PPI 17 | Keap1 Kelch bind inactive
Cn1ccc2ccc(C3=CC(=O)C[C@H](c4ccc(F)cc4)C3)cc21	none
CN1CC=C2C(C#N)=C(N)C(C#N)(C#N)[C@H](c3cccs3)[C@H]2C1	Keap1-Nrf2 PPI 26, RTF Ca sens act 41 | Keap1 Kelch bind inactive | Dye-only ctr inactive
CCN(CC)c1ccc(/C=C(\C#N)C(N)=O)cc1	none
Cc1nc(N2CCc3ccccc3C2)[nH]c(=O)c1Cc1ccccc1	none
Cc1ccc(C(=O)NNC(=O)c2n[nH]c(=O)c3ccccc23)cc1C	Keap1-Nrf2 PPI 33 | Keap1 Kelch bind inactive
O=C(NC(NC(=S)N1CCOCC1)C(Cl)(Cl)Cl)c1cccc2ccccc12 (stereo unspecified)	none
O=C(NNc1cc(Cl)ccc1Cl)c1cccs1	Keap1-Nrf2 PPI 31 (no result: RTF Ca sens inh, RTF Ca sens act) | Keap1 Kelch bind inactive
C#CCCOC(=O)N1C2=NC(C(=O)OC)=C(C(=O)OC)[C@@H]3N(C)c4ccccc4[C@]23C[C@H]1CO	none
Cc1sc2ccccc2[n+]1CC(=O)c1ccccc1	Keap1-Nrf2 PPI 22 | Keap1 Kelch bind inactive
CCCC1C2CN(C(C)C)CC=C2C(C#N)=C(N)C1(C#N)C#N (stereo unspecified)	Keap1-Nrf2 PPI 20, RTF Ca sens act 52 | Keap1 Kelch bind inactive | Dye-only ctr inactive
CC1(C)CC(=O)C2=C(C1)OC(N)=C(C#N)C2c1cc2c(cc1[N+](=O)[O-])OCO2 (stereo unspecified)	Keap1-Nrf2 PPI 15 | Keap1 Kelch bind inactive | Dye-only ctr inactive
NC(=O)C1CCN(c2nc(-c3ccc4ccccc4c3)cs2)CC1	none
O=C(CSC1=NNC(c2ccccn2)S1)Nc1cccc(Cl)c1 (stereo unspecified)	Keap1-Nrf2 PPI 19 (no result: RTF Ca sens inh, RTF Ca sens act) | Keap1 Kelch bind inactive
CNc1ccc2c3c(cccc13)C(=O)N(C)C2=O	LANA DNA inh 109, Keap1-Nrf2 PPI 109, RTF Ca sens act active | Keap1 Kelch bind inactive
Clc1ccc(-c2noc(CN3CCOCC3)n2)cc1	Keap1-Nrf2 PPI 68 (no result: LANA DNA inh, RTF Ca sens inh, RTF Ca sens act) | Keap1 Kelch bind inactive | Dye-only ctr inactive
